The results in this text go back to PubChem BioAssay.

Active and inactive are the calls of the source. Unless noted, the rule behind the calls is not given here.

A short description of test [1]: compounds binding Alexa647 anti-His antibody – biochemical, small-molecule microarray, 635 nm fluorescence, artefact control for SMM control protein annotation, primary screen (AID 1128).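 Note: score merges feature fluorescence with signal-to-noise for each printed compound spot.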 The conditions noted are these: higher = more signal.
In test [2] the test system is Human papillomavirus type 1a E7 protein (residues 1-88). The experiment in a line: HPV1a E7 small-molecule binders, primary screen, biochemical, small-molecule microarray, residues 1-88, 635 nm (AID 1129). The conditions noted are these: small-molecule microarray binding, fluorescence 635 nm; higher = more signal.
Test [3] concerns the target Focal adhesion kinase 1 (Homo sapiens) (UniProt Q05397). Description: PTK2 protein binding on printed compound slides – biochemical, small-molecule microarray, 635/667 nm fluorescence, BSA, DTT, primary screen (AID 1130).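 Note: composite of spot emission at 667 nm and signal to noise over triplicate slides.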 The conditions noted are these: 635 nm fluorescence, higher = more signal.
Test [4] relates to Fibrinogen (Alexa647-labelled). Description: Alexa647-fibrinogen binding to printed small molecules – biochemical, small-molecule microarray, 635/667 nm fluorescence, artefact control for SMM control-protein annotation, profiling panel (AID 1131).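 Note: z-score merges 667 nm fluorescence with per-spot signal-to-noise over triplicate slides.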 The conditions noted are these: fibrinogen-A647 binding fluorescence, higher = more signal.
The target in test [5] is Follistatin (Homo sapiens) (UniProt P19883). The experiment in a line: FST protein binding to printed compounds – biochemical, small-molecule microarray, 635/667 nm fluorescence, primary screen (AID 1132). The conditions noted are these: 635 nm fluorescence, higher = more signal.
Follistatin (Homo sapiens), sequence (P19883 whole entry, looked up): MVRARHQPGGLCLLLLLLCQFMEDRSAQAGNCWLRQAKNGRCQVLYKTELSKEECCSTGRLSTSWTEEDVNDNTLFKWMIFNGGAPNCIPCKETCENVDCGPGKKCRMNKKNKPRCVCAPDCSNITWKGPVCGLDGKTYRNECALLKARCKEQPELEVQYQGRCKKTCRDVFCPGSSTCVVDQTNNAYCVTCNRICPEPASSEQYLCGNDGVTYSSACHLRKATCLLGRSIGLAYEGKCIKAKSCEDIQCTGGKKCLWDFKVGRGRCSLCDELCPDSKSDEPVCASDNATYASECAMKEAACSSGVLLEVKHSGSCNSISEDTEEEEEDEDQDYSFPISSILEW
In test [6] the target is Fibroblast growth factor 2 (Homo sapiens) (UniProt P09038). The experiment in a line: basic fibroblast growth factor binding to printed compounds – biochemical, small-molecule microarray, 635/667 nm fluorescence, primary screen (AID 1133). The conditions noted are these: FGF2, fluorescence 635/667, higher = more signal.
Fibroblast growth factor 2 (Homo sapiens), sequence (P09038 whole entry, looked up): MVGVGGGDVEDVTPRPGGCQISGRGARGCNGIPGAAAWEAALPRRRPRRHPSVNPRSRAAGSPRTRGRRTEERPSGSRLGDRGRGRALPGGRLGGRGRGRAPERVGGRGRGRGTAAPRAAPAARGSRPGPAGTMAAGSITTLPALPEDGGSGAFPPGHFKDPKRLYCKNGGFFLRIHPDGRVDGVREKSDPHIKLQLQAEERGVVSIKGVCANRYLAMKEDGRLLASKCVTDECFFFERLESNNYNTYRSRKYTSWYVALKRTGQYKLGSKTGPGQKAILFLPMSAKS
Test [7] in a line: JC-1 mitochondrial potential readout, lung cancer cells – cell-based, A549, JC-1 fluorescence, basal, 24 h, 100 nL, profiling panel (AID 1138).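 Note: A549 lung adenocarcinoma cells under basal conditions with no added stimulus; test concentration not given here.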 The conditions noted are these: higher = more signal.
The subject of test [8] is Lefty1. The experiment in a line: Lefty1 protein binding to printed compounds – biochemical, small-molecule microarray, 635/667 nm fluorescence, primary screen (AID 1139). The conditions noted are these: fluorescence 635/667, higher = more signal.
The subject of test [9] is wheat germ agglutinin (Triticum aestivum), Alexa647-labelled. Description: Alexa647-WGA lectin binding to printed small molecules – biochemical, small-molecule microarray, 635/667 nm fluorescence, artefact control for SMM control-protein annotation, profiling panel (AID 1140).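 Note: score merges 667 nm feature emission with signal to noise over triplicate slides.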 The conditions noted are these: WGA-A647 binding, 635 nm fluorescence, higher = more signal.
In test [10] the target is Luciferin 4-monooxygenase (Photinus pyralis) (UniProt P08659). Description: inhibition of purified Photinus pyralis luciferase – biochemical, luminescence, purified enzyme, 2006 set, primary screen (AID 1141).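 Note: cell-free assay with purified firefly luciferase at 100 ng per well in PBS; test concentration not given here.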 The conditions noted are these: purified firefly luciferase, SteadyGlo luminescence, 30 min; higher = more signal, called active from +8 up or from −8 down.
Luciferin 4-monooxygenase (Photinus pyralis), sequence (P08659 whole entry, looked up): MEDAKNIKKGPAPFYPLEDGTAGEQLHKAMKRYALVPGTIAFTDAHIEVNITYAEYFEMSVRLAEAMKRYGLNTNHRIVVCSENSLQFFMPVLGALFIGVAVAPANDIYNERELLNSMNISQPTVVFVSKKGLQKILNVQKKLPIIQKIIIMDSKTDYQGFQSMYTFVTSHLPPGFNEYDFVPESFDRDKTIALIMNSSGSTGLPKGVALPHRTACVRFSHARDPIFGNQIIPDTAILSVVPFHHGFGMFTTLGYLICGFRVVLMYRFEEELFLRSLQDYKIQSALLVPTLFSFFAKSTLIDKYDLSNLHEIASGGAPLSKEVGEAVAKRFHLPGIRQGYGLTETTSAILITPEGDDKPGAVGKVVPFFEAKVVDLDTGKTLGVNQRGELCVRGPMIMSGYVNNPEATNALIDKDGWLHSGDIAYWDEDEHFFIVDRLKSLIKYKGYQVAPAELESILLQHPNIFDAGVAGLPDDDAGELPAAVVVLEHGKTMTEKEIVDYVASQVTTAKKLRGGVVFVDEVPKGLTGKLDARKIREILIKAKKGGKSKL
The subject of test [11] is Wnt5a (protein binding on small-molecule microarray). Description: small molecules binding Wnt5a protein – biophysical, small-molecule microarray, 635/667 nm fluorescence, primary screen (AID 1142).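 Note: fluorescence read at 667 nm with signal to noise per printed feature.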 The conditions noted are these: 635 nm fluorescence, higher = more signal.
Test [12] is described as follows: ATP-based viability of Huh7 replicon cells – cell-based, CellTiter-Glo luminescence, basal, 48 h, cytotoxicity control for HCV replication inhibitor project, primary screen (AID 1143).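 Note: Huh7 hepatoma cells carrying a hepatitis C replication reporter with no stimulus; test concentration not given here.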 The conditions noted are these: higher = more signal, called active from +8 up or from −8 down. A general note: In antiviral work, replicon cells carry a viral genome segment that copies itself.

The nature of test [13]: Pseudomonas biofilm growth suppression – PAO1 strain, BacTiter-Glo luminescence, LB-PBS, primary screen (AID 1144). The conditions noted are these: P. aeruginosa PAO1 biofilm, 12 h, higher = more signal.
Test [14] can be described thus: basal CRE-LacZ reporter activity in PC12 – cell-based, unstimulated, primary screen (AID 1145). The conditions noted are these: no forskolin, luminescence, 4.5 h, higher = more signal, called active from +8 up or from −8 down.
Test [15] is described as follows: forskolin-driven CRE-LacZ activity in PC12 – cell-based, CRE-LacZ reporter, forskolin-stimulated, primary screen (AID 1146).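 Note: PC12 cells with 6xCRE LacZ reporter stimulated by forskolin 10 µM; beta-galactosidase reporter signal reflecting CREB driven transcription.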 The conditions noted are these: luminescence, 4.5 h, higher = more signal, called active from +8 up or from −8 down.
Test [16] deals with Streptavidin (Streptomyces avidinii) (UniProt P22629). The experiment in a line: compounds binding control protein streptavidin – biophysical, small-molecule microarray, 635/667 nm fluorescence, artefact control for SMM compound annotation, primary screen (AID 1147).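 Note: signal reflects streptavidin binding to arrayed compounds as a control protein.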 The conditions noted are these: higher = more signal.
Streptavidin (Streptomyces avidinii), sequence (P22629 whole entry, looked up): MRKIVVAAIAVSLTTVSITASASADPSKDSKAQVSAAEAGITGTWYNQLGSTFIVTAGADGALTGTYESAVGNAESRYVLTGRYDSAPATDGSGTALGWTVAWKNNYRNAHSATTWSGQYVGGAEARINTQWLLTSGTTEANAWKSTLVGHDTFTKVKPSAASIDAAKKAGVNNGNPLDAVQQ
Test [17] is described as follows: probe aInhba binding on compound microarray – biochemical, small-molecule microarray, 635/667 nm fluorescence, primary screen (AID 1148).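 Note: score merges 667nm spot fluorescence with signal-to-noise for antibody binding to printed compounds.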 The conditions noted are these: higher = more signal.
Test [18] addresses Torsin-1A (Homo sapiens) (UniProt O14656). Description: TOR1A wild-type binding on microarray – cell lysate, small-molecule microarray, lysate, 635/667 nm, primary screen (AID 1149). The conditions noted are these: COS7 hTOR1A-WT lysate, 635 nm fluorescence, higher = more signal.
Test [19] shares this target. Description: torsin A mutant lysate binding on microarrays – cell lysate, small-molecule microarray, COS7 lysate, 635/667 nm fluorescence, primary screen (AID 1150).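 Note: score pools 667 nm emission and signal to noise measuring lysate protein binding.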 The conditions noted are these: COS7 hTOR1A mutant lysate, 635 nm fluorescence, higher = more signal.
For test [20], the system named is Sonic hedgehog protein (Shh). The experiment in a line: Sonic hedgehog microarray binding compounds – biochemical, small-molecule microarray, 635/667 nm fluorescence, primary screen (AID 1151).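 Note: Shh protein binding to compounds spotted on small-molecule microarray slides; score combines spot fluorescence intensity with signal-to-noise across triplicate slides.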 The conditions noted are these: 635 nm fluorescence, higher = more signal.

Torsin-1A (Homo sapiens), sequence (O14656 whole entry, looked up): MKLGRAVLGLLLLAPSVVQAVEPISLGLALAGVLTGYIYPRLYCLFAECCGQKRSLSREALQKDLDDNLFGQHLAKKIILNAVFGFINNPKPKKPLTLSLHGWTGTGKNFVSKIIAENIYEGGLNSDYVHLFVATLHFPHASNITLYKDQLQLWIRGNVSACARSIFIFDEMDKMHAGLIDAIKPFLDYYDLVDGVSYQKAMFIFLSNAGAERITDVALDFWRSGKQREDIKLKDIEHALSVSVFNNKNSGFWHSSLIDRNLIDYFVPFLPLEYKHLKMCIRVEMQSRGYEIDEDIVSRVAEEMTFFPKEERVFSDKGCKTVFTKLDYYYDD
Focal adhesion kinase 1 (Homo sapiens), sequence (Q05397 whole entry, looked up): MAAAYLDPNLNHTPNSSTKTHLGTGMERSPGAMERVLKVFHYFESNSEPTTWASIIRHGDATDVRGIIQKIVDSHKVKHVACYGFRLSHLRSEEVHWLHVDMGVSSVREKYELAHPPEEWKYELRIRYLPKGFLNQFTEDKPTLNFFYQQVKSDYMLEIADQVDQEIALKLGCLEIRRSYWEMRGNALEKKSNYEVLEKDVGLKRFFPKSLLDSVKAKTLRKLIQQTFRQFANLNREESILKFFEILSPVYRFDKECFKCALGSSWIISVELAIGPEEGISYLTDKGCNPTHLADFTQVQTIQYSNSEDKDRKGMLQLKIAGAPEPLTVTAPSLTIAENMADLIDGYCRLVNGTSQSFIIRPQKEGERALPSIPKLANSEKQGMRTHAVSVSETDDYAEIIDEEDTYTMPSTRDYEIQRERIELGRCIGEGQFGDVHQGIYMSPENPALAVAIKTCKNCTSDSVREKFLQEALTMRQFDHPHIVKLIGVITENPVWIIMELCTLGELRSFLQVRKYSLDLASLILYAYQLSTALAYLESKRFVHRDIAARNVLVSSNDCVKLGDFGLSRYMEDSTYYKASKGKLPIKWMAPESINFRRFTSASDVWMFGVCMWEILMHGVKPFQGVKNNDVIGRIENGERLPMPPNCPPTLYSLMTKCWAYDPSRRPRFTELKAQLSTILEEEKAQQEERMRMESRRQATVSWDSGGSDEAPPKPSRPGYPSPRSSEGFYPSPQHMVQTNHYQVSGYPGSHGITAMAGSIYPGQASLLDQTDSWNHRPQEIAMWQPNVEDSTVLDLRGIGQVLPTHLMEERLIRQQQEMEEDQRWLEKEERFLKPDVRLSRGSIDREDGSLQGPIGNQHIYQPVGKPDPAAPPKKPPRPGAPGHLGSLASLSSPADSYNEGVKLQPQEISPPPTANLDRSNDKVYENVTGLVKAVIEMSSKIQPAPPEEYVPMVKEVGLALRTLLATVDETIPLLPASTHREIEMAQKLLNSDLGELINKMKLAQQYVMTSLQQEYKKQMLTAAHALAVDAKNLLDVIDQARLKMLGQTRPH

In the case of `C=CCC(OC(C)=O)[C@@H]1[C@@H](N(Cc2ccc(-c3cccc(C(F)(F)F)c3)o2)C(=O)c2cccc3ccccc23)c2cc(OCCCO)ccc2N1C(=O)c1ccc2ccccc2c1` (stereo not given in full), the composite z-score in test [1] was 0.272; in [2], -0.582; in [3] it was -0.118; in test [4], -0.425; in test [5], 0.839; in [6], 0.101. Further, the composite z-score was 0.429 in [8]; 0.0578 in test [9]; -0.12 in [11]; -0.332 in test [16]; -0.118 in test [17]; -0.0205 in test [18]. Also, the results for the composite z-score in [19] and in test [20] were -0.0418 and 1.23, respectively. In addition, the z-score in [7] was -0.251; in test [10] it was 1.05 (inactive); in test [12], -1.6 (inactive); in test [13], -0.924 (inactive); in test [14] it was -0.71 (inactive); in test [15], 0.942 (inactive).
For the compound `O=C1OCCC=C[C@H]2OC34C=CCN(c5ccc(Cl)cc5)C(=O)[C@H]3N(CCO)C(=O)[C@@H]4C12` (stereo not given in full), the composite z-score in test [1] is -0.656; in [2] it was -0.574; in test [3], -0.732; in [4], -0.262; in test [5] it was -0.367; in test [6], -1.14. Further, the composite z-score in [8] was -0.837; in test [9], -0.524; in test [11] it was -0.524; in test [16], -1.23; in test [17] it was -0.159; in test [18], -1.97. Besides, the composite z-score was -0.0899 in test [19] and -0.524 in test [20]. Besides, the z-score is -0.0109 in test [7]; -0.381 (inactive) in test [10]; 0.373 (inactive) in test [12]; 0.108 (inactive) in [13]; -0.228 (inactive) in [14]; -0.256 (inactive) in test [15].
In the case of `CC(C)C[C@@H]1NC(=O)[C@@H]2C[C@H](C(=O)NCCCC[N+](C)(C)C)[C@H](c3ccc(O)cc3)N2C1=O`, the composite z-score in [1] is 2.63; in test [2] it was 0.643; in test [3], -0.133; in [4], 0.354; in test [5] it was 1.42; in test [6] it was 1.76. For the same compound, the composite z-score in [8] was 1.67; in test [9], 0.479; in test [11] it was 0.814; in [16], 0.0306; in test [17], 0.0669; in test [18], 1.47. The composite z-score in test [19] worked out at 1.2; in test [20], 2.13. Besides, the z-score in test [7] was -0.694; in test [10] it was -0.948 (inactive); in test [12], -0.394 (inactive); in test [13], -1.08 (inactive); in test [14], 0.285 (inactive); in test [15], -0.387 (inactive).
`Cc1ccc(F)cc1S(=O)(=O)N[C@@H]1CCN(Cc2ccc3c(c2)OCO3)C1`: the composite z-score in [1] is -0.146; in test [2], -0.844; in test [3], -0.226; in [4], 0.125; in test [5] it was 0.491; in [6], 0.279. The composite z-score in [8] was 0.236; in test [9], -0.0476; in test [11], -0.212; in test [16], -0.194; in test [17] it was -0.128; in [18], 0.241. The composite z-score in [19] is 0.0733; in test [20] it was -0.0547. Besides, the z-score is 1.32 in test [7]; -0.391 (inactive) in test [10]; -1.51 (inactive) in test [12]; -0.455 (inactive) in test [13]; 1.22 (inactive) in test [14]; -0.714 (inactive) in test [15].
Take `CN(C)CCCC[C@@H]1NC(=O)[C@H]2C[C@@H](C(=O)NCc3ccc(F)cc3)[C@@H](c3ccc(O)cc3)N2C1=O`: the composite z-score in test [1] was 2.75; in [2], 0.0526; in test [3], -0.193; in test [4] it was 0.563; in test [5] it was 1.41; in test [6], 1.93. For the same compound, the composite z-score in [8] is 1.64; in test [9], 0.419; in test [11], 0.727; in test [16], -0.122; in [17], 0.0676; in test [18], 1.12. Besides, the composite z-score in test [19] amounted to 0.587; in test [20] it was 2.15. The z-score in [7] is 0.742; in test [10] it was -1.23 (inactive); in test [12], 0.0491 (inactive); in test [13], 0.792 (inactive); in [14], 0.0084 (inactive); in test [15] it was -0.19 (inactive).
